# Source: PubChem BioAssay AID1159580 (chemical genetic matrix, 2015)
# The whole screen tested about 5,500 compounds, of which about 2,000 (36%) were called active. Inconclusive results (about 18%) are left out. The list shows a part of the results. A number with no mark means an inactive call. Rule as the data show it: active = normalized growth mostly below about 0.91 (no sharp cut-off); inconclusive = no clear call, values can overlap the other calls; inactive = mostly above about 0.92.
# Test: chemical genetic growth profiling, strain panel (AID 1159580);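 also: tested at 20 µM; growth read once vehicle control cultures reached saturation at 30 °C; 1 = growth at the plate median or of vehicle wells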
# Details: growth OD
structure (smiles),measurement,setting,value
CC(=O)[C@H]1CCC2C3CC=C4C[C@@H](O)CC[C@]4(C)C3CC[C@@]21C (stereo partly specified),normalized growth,"S. cerevisiae deletion strains, locus YKL009W, strain mrt4, stronger effect = lower value",0.856 (active)
same,normalized growth,"S. cerevisiae deletion strains, locus YKL068W, stronger effect = lower value",1.01
same,normalized growth,"S. cerevisiae deletion strains, locus YKL085W, strain MDH1 (second series), stronger effect = lower value",0.982
same,normalized growth,"S. cerevisiae deletion strains, locus YKL085W, strain MDH1, stronger effect = lower value",0.982
same,normalized growth,"S. cerevisiae deletion strains, locus YKL160W, strain elf1, stronger effect = lower value",0.944
same,normalized growth,"S. cerevisiae deletion strains, locus YKL190W, strain CNB1, stronger effect = lower value",0.97
same,normalized growth,"S. cerevisiae deletion strains, locus YKR001C, strain vps1, stronger effect = lower value",0.991
same,normalized growth,"S. cerevisiae deletion strains, locus YKR026C, strain gcn3, stronger effect = lower value",1.01
same,normalized growth,"S. cerevisiae deletion strains, locus YKR091W, strain srl3, stronger effect = lower value",1.01
same,normalized growth,"S. cerevisiae deletion strains, locus YLL001W, strain dnm1, stronger effect = lower value",0.928
same,normalized growth,"S. cerevisiae deletion strains, locus YLL026W, stronger effect = lower value",0.912 (active)
same,normalized growth,"S. cerevisiae deletion strains, locus YLL041C, strain sdh2, stronger effect = lower value",0.999
same,normalized growth,"S. cerevisiae deletion strains, locus YLR027C, strain aat2, stronger effect = lower value",0.926
same,normalized growth,"S. cerevisiae deletion strains, locus YLR039C, strain RIC1, stronger effect = lower value",0.487 (active)
same,normalized growth,"S. cerevisiae deletion strains, locus YLR058C, strain SHM2, stronger effect = lower value",0.995
same,normalized growth,"S. cerevisiae deletion strains, locus YLR102C, strain apc9, stronger effect = lower value",1.03
same,normalized growth,"S. cerevisiae deletion strains, locus YLR113W, strain HOG1, stronger effect = lower value",1.01
same,normalized growth,"S. cerevisiae deletion strains, locus YLR221C, strain rsa3, stronger effect = lower value",0.923
same,normalized growth,"S. cerevisiae deletion strains, locus YLR258W, strain gsy2, stronger effect = lower value",0.961
same,normalized growth,"S. cerevisiae deletion strains, locus YLR262C, strain YPT6 (second series), stronger effect = lower value",0.456 (active)
same,normalized growth,"S. cerevisiae deletion strains, locus YLR262C, strain YPT6, stronger effect = lower value",0.532 (active)
same,normalized growth,"S. cerevisiae deletion strains, locus YLR268W, strain sec22, stronger effect = lower value",0.949
same,normalized growth,"S. cerevisiae deletion strains, locus YLR320W, strain mms22, stronger effect = lower value",0.646 (active)
same,normalized growth,"S. cerevisiae deletion strains, locus YLR330W, strain CHS5, stronger effect = lower value",1.02
same,normalized growth,"S. cerevisiae deletion strains, locus YLR342W, strain FKS1 (second series), stronger effect = lower value",0.896
same,normalized growth,"S. cerevisiae deletion strains, locus YLR342W, strain FKS1, stronger effect = lower value",0.915
same,normalized growth,"S. cerevisiae deletion strains, locus YLR357W, strain rsc2, stronger effect = lower value",1.09
same,normalized growth,"S. cerevisiae deletion strains, locus YLR370C, strain arc18, stronger effect = lower value",0.987
same,normalized growth,"S. cerevisiae deletion strains, locus YLR371W, strain rom2, stronger effect = lower value",1.02
same,normalized growth,"S. cerevisiae deletion strains, locus YLR384C, strain iki3, stronger effect = lower value",0.998
same,normalized growth,"S. cerevisiae deletion strains, locus YLR418C, strain cdc73, stronger effect = lower value",0.791 (active)
same,normalized growth,"S. cerevisiae deletion strains, locus YML016C, strain PPZ1, stronger effect = lower value",1
same,normalized growth,"S. cerevisiae deletion strains, locus YML032C, strain rad52, stronger effect = lower value",0.952
same,normalized growth,"S. cerevisiae deletion strains, locus YML120C, strain ndi1, stronger effect = lower value",0.934
same,normalized growth,"S. cerevisiae deletion strains, locus YML124C, strain tub3, stronger effect = lower value",1.04
same,normalized growth,"S. cerevisiae deletion strains, locus YMR058W, strain fet3, stronger effect = lower value",0.946
same,normalized growth,"S. cerevisiae deletion strains, locus YMR078C, strain ctf18, stronger effect = lower value",1.01
same,normalized growth,"S. cerevisiae deletion strains, locus YMR125W, strain sto1, stronger effect = lower value",0.988
same,normalized growth,"S. cerevisiae deletion strains, locus YMR129W, stronger effect = lower value",0.985
same,normalized growth,"S. cerevisiae deletion strains, locus YMR205C, strain PFK2, stronger effect = lower value",0.944
same,normalized growth,"S. cerevisiae deletion strains, locus YMR223W, strain ubp8, stronger effect = lower value",0.964
same,normalized growth,"S. cerevisiae deletion strains, locus YMR231W, strain pep5, stronger effect = lower value",1
same,normalized growth,"S. cerevisiae deletion strains, locus YMR263W, strain SAP30, stronger effect = lower value",0.979
same,normalized growth,"S. cerevisiae deletion strains, locus YMR307W, strain GAS1, stronger effect = lower value",1.19
same,normalized growth,"S. cerevisiae deletion strains, locus YNL067W, strain RPL9B, stronger effect = lower value",0.935
same,normalized growth,"S. cerevisiae deletion strains, locus YNL071W, strain lat1, stronger effect = lower value",0.716 (active)
same,normalized growth,"S. cerevisiae deletion strains, locus YNL128W, strain TEP1, stronger effect = lower value",1.01
same,normalized growth,"S. cerevisiae deletion strains, locus YNL153C, strain GIM3, stronger effect = lower value",0.948
same,normalized growth,"S. cerevisiae deletion strains, locus YNL183C, strain NPR1, stronger effect = lower value",0.866
same,normalized growth,"S. cerevisiae deletion strains, locus YNL209W, strain ssb2, stronger effect = lower value",0.983
same,normalized growth,"S. cerevisiae deletion strains, locus YNL233W, strain BNI4, stronger effect = lower value",0.93
same,normalized growth,"S. cerevisiae deletion strains, locus YNL248C, strain rpa49, stronger effect = lower value",0.899
same,normalized growth,"S. cerevisiae deletion strains, locus YNL250W, strain rad50, stronger effect = lower value",1
same,normalized growth,"S. cerevisiae deletion strains, locus YNL271C, strain bni1, stronger effect = lower value",1.02
same,normalized growth,"S. cerevisiae deletion strains, locus YNL298W, strain CLA4, stronger effect = lower value",0.999
same,normalized growth,"S. cerevisiae deletion strains, locus YNL307C, strain MCK1, stronger effect = lower value",0.649 (active)
same,normalized growth,"S. cerevisiae deletion strains, locus YNL322C, strain KRE1 (second series), stronger effect = lower value",1.03
same,normalized growth,"S. cerevisiae deletion strains, locus YNL322C, strain KRE1, stronger effect = lower value",1.01
same,normalized growth,"S. cerevisiae deletion strains, locus YNR049C, strain mso1, stronger effect = lower value",1.01
same,normalized growth,"S. cerevisiae deletion strains, locus YNR052C, strain pop2, stronger effect = lower value",0.992
same,normalized growth,"S. cerevisiae deletion strains, locus YOL006C, strain TOP1, stronger effect = lower value",0.68
same,normalized growth,"S. cerevisiae deletion strains, locus YOL012C, strain htz1",1.1
same,normalized growth,"S. cerevisiae deletion strains, locus YOL147C, strain pex11, stronger effect = lower value",1.02
same,normalized growth,"S. cerevisiae deletion strains, locus YOR001W, strain rrp6, stronger effect = lower value",0.904
same,normalized growth,"S. cerevisiae deletion strains, locus YOR061W, strain CKA2, stronger effect = lower value",0.991
same,normalized growth,"S. cerevisiae deletion strains, locus YOR069W, strain VPS5, stronger effect = lower value",1.01
same,normalized growth,"S. cerevisiae deletion strains, locus YOR070C, strain gyp1, stronger effect = lower value",0.956
same,normalized growth,"S. cerevisiae deletion strains, locus YOR080W, strain dia2, stronger effect = lower value",0.986
same,normalized growth,"S. cerevisiae deletion strains, locus YOR083W, strain WHI5, stronger effect = lower value",0.907
same,normalized growth,"S. cerevisiae deletion strains, locus YOR106W, strain vam3, stronger effect = lower value",0.927
same,normalized growth,"S. cerevisiae deletion strains, locus YOR136W, strain idh2, stronger effect = lower value",1.01
same,normalized growth,"S. cerevisiae deletion strains, locus YOR144C, strain elg1, stronger effect = lower value",1.03
same,normalized growth,"S. cerevisiae deletion strains, locus YOR184W, strain ser1, stronger effect = lower value",0.75 (active)
same,normalized growth,"S. cerevisiae deletion strains, locus YOR231W, strain MKK1, stronger effect = lower value",0.958
same,normalized growth,"S. cerevisiae deletion strains, locus YOR265W, strain rbl2, stronger effect = lower value",0.967
same,normalized growth,"S. cerevisiae deletion strains, locus YOR270C, strain vph1, stronger effect = lower value",0.783
same,normalized growth,"S. cerevisiae deletion strains, locus YOR290C, strain snf2, stronger effect = lower value",0.947
same,normalized growth,"S. cerevisiae deletion strains, locus YOR316C, strain cot1, stronger effect = lower value",1.03
same,normalized growth,"S. cerevisiae deletion strains, locus YPL051W, strain arl3, stronger effect = lower value",0.903 (active)
same,normalized growth,"S. cerevisiae deletion strains, locus YPL055C, strain LGE1, stronger effect = lower value",0.869
same,normalized growth,"S. cerevisiae deletion strains, locus YPL078C, strain atp4, stronger effect = lower value",0.898
same,normalized growth,"S. cerevisiae deletion strains, locus YPL106C, strain sse1, stronger effect = lower value",1.16 [resistant] (active)
same,normalized growth,"S. cerevisiae deletion strains, locus YPL240C, strain hsp82, stronger effect = lower value",1
same,normalized growth,"S. cerevisiae deletion strains, locus YPL241C, strain CIN2, stronger effect = lower value",1
same,normalized growth,"S. cerevisiae deletion strains, locus YPL256C, strain CLN2, stronger effect = lower value",1.02
same,normalized growth,"S. cerevisiae deletion strains, locus YPR119W, strain clb2, stronger effect = lower value",1.02
same,normalized growth,"S. cerevisiae deletion strains, locus YPR141C, strain kar3, stronger effect = lower value",1.05
same,normalized growth,"S. cerevisiae deletion strains, locus YPR163C, strain tif3, stronger effect = lower value",1.02
same,normalized growth,"S. cerevisiae deletion strains, locus YPR167C, strain met16, stronger effect = lower value",1.01
same,normalized growth,"S. cerevisiae deletion strains, strain wtn01, stronger effect = lower value",0.948
same,normalized growth,"S. cerevisiae strains, strain wild type, stronger effect = lower value",0.962
